This is a sample that favours compounds with a hit; in the whole collection about 1.2% have one here.
IL1B NFkB pot: enhances IL-1B driven NFkB nuclear translocation; AID 819; HUVEC IL-1B NFkB p65 nuclear translocation imaging; hit rate 0.3% among 94,000; activation, % at 2 µM;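 active = activation above 40%, about the mean plus 3 SD, also judged a hit on visual image review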;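 note: percent activation is computed from the nuclear over cytoplasmic p65 intensity ratio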
sEH inhibitor: soluble epoxide hydrolase (human) inhibition; recombinant human sEH enzymatic activity assay; P34913; hit rate 0.34% among 91,000; inhibition, % at 2 µM; in the data active = inhibition above about 80%
Target sequence (P34913 whole entry, looked up): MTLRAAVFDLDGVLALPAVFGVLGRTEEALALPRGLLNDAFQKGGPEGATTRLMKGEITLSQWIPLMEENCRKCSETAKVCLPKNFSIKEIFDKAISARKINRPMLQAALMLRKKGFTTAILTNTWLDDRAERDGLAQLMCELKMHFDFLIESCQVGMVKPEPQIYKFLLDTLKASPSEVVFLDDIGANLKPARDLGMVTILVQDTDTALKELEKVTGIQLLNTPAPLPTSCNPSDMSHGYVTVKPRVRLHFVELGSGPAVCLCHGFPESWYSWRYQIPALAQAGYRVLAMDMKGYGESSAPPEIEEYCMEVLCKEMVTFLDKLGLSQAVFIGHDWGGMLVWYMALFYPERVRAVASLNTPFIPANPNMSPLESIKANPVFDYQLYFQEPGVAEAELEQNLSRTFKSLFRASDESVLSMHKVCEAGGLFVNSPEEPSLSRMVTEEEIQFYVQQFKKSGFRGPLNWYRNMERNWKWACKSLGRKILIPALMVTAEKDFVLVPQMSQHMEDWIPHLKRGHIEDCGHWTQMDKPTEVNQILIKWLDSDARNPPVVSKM
HUVEC tox IL1B: HUVEC cytotoxicity counter-screen, IL-1B stimulated | HUVEC cell count loss, Hoechst imaging | cell count reduction, % at 2 µM | hit rate 0.41% among 94,000 | AID 845;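 active = cell count reduction more than 3 SD above the screen-wide mean, cut at about 70% in these data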;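 note: normalized per plate to untreated control cells as the no-loss baseline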
sEH activator: increases human soluble epoxide hydrolase activity. activation, % at 2 µM. purified human sEH enzymatic activity, activator screen. hit rate 0.04% among 91,000. AID 717; in the data active = activation above about 37%
NFkB transloc inh: blocks IL-1B driven NFkB nuclear translocation in HUVEC cells. HUVEC IL-1B NFkB p65 nuclear translocation imaging. inhibition, % at 2 µM. hit rate 0.43% among 94,000. AID 796;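 active = inhibition above about 30% together with a positive call from visual inspection of the well image, limit read from the data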;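 note: nuclear over cytoplasmic p65 intensity ratio measured by imaging; 0% = IL-1B stimulated DMSO wells and 100% = unstimulated DMSO wells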
The depositor's hits bear a star; / = no result given.

SMILES | IL1B NFkB pot | sEH inhibitor | HUVEC tox IL1B | sEH activator | NFkB transloc inh
Cc1ccc(C)c(OCCOCCN2CC(C)OC(C)C2)c1C (stereo not drawn) | 2.3 | -10.1 | -7.4 | 10.4 | -8.3
CCOC(=O)C1CCCN(Cc2cc(Br)c(OC)cc2OC)C1 (stereo not drawn) | -98.5 | -9.9 | 84.5* | 9.1 | 98.5*
COc1cc(NC(=O)c2cc3ccccc3o2)c(OC)cc1Br | 2.3 | -3.5 | 4.0 | 4.8 | -2.3
CCCCS(=O)(=O)/C=C\C=C/S(=O)(=O)CCCC | -94.9 | / | 58.3 | / | 94.9*
COc1ccc(-n2sc3c(c2=S)-c2cc(OC)ccc2NC3(C)C)cc1 | -1.8 | 17.4 | -9.3 | -15.5 | 1.8
S=C(NCc1ccccn1)Nc1ccc(Cl)cc1Cl | -5.8 | 6.7 | 4.9 | -3.9 | 5.8
COc1ccc(N2C(=O)CCC(C(C)=O)=C2C)cc1 | 28.0 | 0.3 | 2.8 | -0.8 | -28.0
COc1ccc(CNC(=O)/C=C/c2cc3c(cc2Br)OCO3)cc1 | 3.1 | 86.5* | -8.2 | -86.1 | -3.1
CCOC(=O)N1CCC(NC(=O)C2CCN(C(=O)N3CC(C)Oc4ccccc43)CC2)CC1 (stereo not drawn) | 8.8 | 37.1 | -7.1 | -38.0 | -8.8
O=C(Cn1c(-c2cncs2)nc2ccccc21)NCc1ccccc1 | -1.6 | -6.7 | 90.5* | 5.9 | 1.6
CCC1CCCCN1C(=O)CSc1nnc(-c2cccs2)o1 (stereo not drawn) | -97.4 | -0.3 | 85.7* | 1.7 | 97.4*
O=C(NCc1ccco1)C1CCN(C(=O)c2cc3sccc3n2Cc2ccc(F)cc2)CC1 | -3.1 | -5.9 | 89.1* | 7.3 | 3.1
Cn1c(N)c(C(=O)COC(=O)CCCc2c[nH]c3ccccc23)c(=O)n(C)c1=O | -1.6 | -0.5 | -6.6 | -0.9 | 1.6
Cc1cc(C)cc(N(CC(=O)N2CCn3c2nc2ccccc23)S(=O)(=O)c2c(C)noc2C)c1 | -5.3 | 4.4 | -9.5 | -1.0 | 5.3
COC(=O)c1c[nH]n2c(=O)cc(C)nc12 | -47.0 | -2.3 | 5.2 | -0.9 | 47.0*
O=C(NCC1CCCC(CNC(=O)N2CCc3ccccc32)C1)N1CCc2ccccc21 (stereo not drawn) | -8.9 | 92.4* | -5.2 | -92.5 | 8.9
CCOC(=O)C1=C(C)OC(N)=C(C#N)C1c1cc(Cl)c(OCC(N)=O)c(OC)c1 (stereo not drawn) | 8.5 | 7.2 | -51.2 | -6.3 | -8.5
COC(=O)[C@H](C)NC(=O)NC1CCN(Cc2ccccc2)CC1 | 0.9 | 6.3 | 82.9* | -7.0 | -0.9
COc1ccc2[nH]c(C)c(CCN3C(=O)C4C5C=CC(C5)C4C3=O)c2c1 (stereo not drawn) | 19.0 | -1.7 | 2.0 | 0.1 | -19.0
Cc1nn(CCc2n[nH]c(=S)n2C2CCCCC2)c(C)c1Br | 2.9 | 30.6 | -62.1 | -30.1 | -2.9
CCOC(=O)CSc1nc2ccccc2c(=O)n1CC1CCC(C(=O)NCc2ccco2)CC1 (stereo not drawn) | 2.2 | 82.4* | -18.5 | -82.5 | -2.2
Cc1ccc(S(=O)(=O)CCC(=O)N2CCN(c3ccc(Cl)cc3)CC2)cc1 | / | 3.1 | / | -1.8 | /
O=C(CSc1nnc(-c2ccccc2)n1Cc1ccco1)NCc1ccc2c(c1)OCO2 | 59.1* | 0.7 | 7.9 | -6.2 | -59.1
CCOC(=O)C1CCN(C(=O)C2CC(=O)N(c3ccc(C)cc3)C2)CC1 (stereo not drawn) | 16.6 | 2.1 | 4.0 | 0.8 | -16.6
CC(=O)Nc1ccc(S(=O)(=O)NCCc2ccc(S(N)(=O)=O)cc2)cc1 | -30.2 | 9.0 | -14.0 | -10.9 | 30.2*
SMILES | IL1B NFkB pot | sEH inhibitor | HUVEC tox IL1B | sEH activator | NFkB transloc inh
CCN(CC)S(=O)(=O)c1cccc(C(=O)N[C@H](C(=O)NCc2ccc(Cl)cc2)C(C)C)c1 | 7.0 | -4.6 | -48.5 | 7.5 | -7.0
O=C(NCCc1ccccc1)C1CCN(c2nc3ccccc3o2)CC1 | -3.5 | 69.3 | -8.9 | -69.1 | 3.5
O=C(c1nc2nc(-c3ccc(Cl)cc3)cc(C(F)(F)F)n2n1)N1CCOCC1 | -31.3 | 7.8 | -25.9 | -9.5 | 31.3*
CCc1nc(SCc2ccc(F)cc2)[nH]c(=O)c1C#N | -1.7 | 5.2 | -20.0 | -5.9 | 1.7
O=C(Nc1nnc(C2CCCO2)s1)c1cccs1 (stereo not drawn) | -37.0 | 10.4 | 70.1* | -7.7 | 37.0*
CCN1CCN(C(=S)c2ccc(OCC(=O)N3CCOCC3)cc2)CC1 | -14.5 | 2.4 | -4.3 | -2.3 | 14.5
COc1ccc(CNC(=O)Cn2nc(C(F)(F)F)c3c2CCC3)cc1 | -34.6 | -17.2 | 94.1* | 14.4 | 34.6*
O=C(Nc1ccccc1Sc1ccccc1)C1CCCO1 (stereo not drawn) | -3.2 | 3.9 | -2.4 | -0.2 | 3.2
COc1cc2[nH]c(=O)n(CCC(=O)N3CCN(c4cc(Cl)ccc4C)CC3)c(=O)c2cc1OC | -1.7 | -3.4 | 82.8* | 2.2 | 1.7
Cc1ccccc1Cn1c(-c2cncs2)nc2ccccc21 | -0.6 | -7.0 | 16.9 | 5.9 | 0.6
Cc1ccc2cc(CN(CCCO)S(=O)(=O)c3cccc4nsnc34)c(=O)[nH]c2c1 | / | -14.7 | / | 14.9 | /
COc1ccc(OC)c(/C=N/NC(=O)c2csc3ccccc23)c1 | -2.6 | 83.6* | -115.7 | -83.9 | 2.6
COC(=O)c1sccc1NC(=O)c1sccc1C | -15.9 | -3.5 | 94.1* | 1.0 | 15.9
C/C(=N/NC(=O)CNc1ccc(C)cc1)c1ccc(Cl)cc1 | 2.9 | 21.0 | -21.4 | -22.6 | -2.9
O=C(CCn1c(=O)[nH]c2ccsc2c1=O)Nc1ccc(F)c(F)c1 | 0.9 | -10.0 | 2.0 | 6.8 | -0.9
CC(NCc1ccccc1)C1COc2ccccc2O1 (stereo not drawn) | 49.1* | 11.8 | 10.5 | -10.5 | -49.1
COc1cc(S(=O)(=O)n2nnc3ccccc32)c(OC)cc1Cl | 18.1 | -4.6 | 87.1* | 7.1 | -18.1
CCOc1ccc(NC(=O)C2CCC(N3C(=O)C4CC=CCC4C3=O)CC2)cc1 (stereo not drawn) | -5.0 | 14.6 | -21.5 | -14.9 | 4.9
CCCN1C(=O)/C(=C/c2ccc(C)o2)SC1=Nc1ccc(OC)cc1 | 3.0 | 14.8 | -3.3 | -12.4 | -3.0
O=C(Nc1ccc2oc(-c3cccnc3)nc2c1)c1ccco1 | 9.9 | -10.0 | -7.6 | 11.8 | -9.9
COc1ccc2sc3c(=O)[nH]c4ccccc4c3c2c1 | 43.4* | 9.4 | -39.5 | -8.8 | -43.4
Cc1cc(SCC(=O)c2ccc3c(c2)OCO3)nc2ccccc12 | -57.4 | -3.9 | -40.3 | 5.9 | 57.4*
O=C(c1c(Cl)nc2sccn12)N1CCN(c2cccc(Cl)c2)CC1 | 31.7 | -7.3 | -7.4 | 6.9 | -31.7
Cc1c(C(=O)O)c(-c2ccccc2)nn1-c1ccccc1 | -6.5 | -6.1 | 94.8* | 4.2 | 6.5
COc1c(C)cc(Br)cc1C(=O)O | 2.5 | -7.2 | 89.9* | 7.3 | -2.5
CCC(=O)Nc1nc(C)c(-c2csc(Nc3ccc(S(=O)(=O)Nc4cc(C)on4)cc3)n2)s1 | 11.6 | 0.2 | -16.0 | -0.5 | -11.6
C/C(=N\NC(=O)COc1ccc([N+](=O)[O-])cc1)C(C)(C)C | 2.2 | -11.7 | 8.0 | 8.7 | -2.2
O=C(CCCCn1c(=O)[nH]c2ccsc2c1=O)NCc1ccc2c(c1)OCO2 | -64.0 | 8.4 | 33.3 | -9.1 | 64.0*
Cc1onc(-c2ccccc2Cl)c1C(=O)Nc1ccc(F)c(F)c1 | -6.3 | -1.2 | 14.4 | 0.8 | 6.3

From PubChem BioAssay
